# Bioassay records as filed in PubChem BioAssay.
# A selection: hits, their analogues and other compounds. The true share with any hit is near 3%.
# GALK inh = qHTS Assay for Inhibitors of Human Galactokinase (GALK). P51570. Purified GALK, Kinase-Glo residual ATP luminescence. Potency, µM (highest dose often 57.5 µM), inactives show top-dose activity change, negative = inhibition, most hits filed as inhibitors. hit rate 0.007% among 270,000. AID 1868, 2009; also: % is scaled to controls: 0 for no effect and ±100 for the full control effect
# Target sequence (P51570 whole entry, looked up): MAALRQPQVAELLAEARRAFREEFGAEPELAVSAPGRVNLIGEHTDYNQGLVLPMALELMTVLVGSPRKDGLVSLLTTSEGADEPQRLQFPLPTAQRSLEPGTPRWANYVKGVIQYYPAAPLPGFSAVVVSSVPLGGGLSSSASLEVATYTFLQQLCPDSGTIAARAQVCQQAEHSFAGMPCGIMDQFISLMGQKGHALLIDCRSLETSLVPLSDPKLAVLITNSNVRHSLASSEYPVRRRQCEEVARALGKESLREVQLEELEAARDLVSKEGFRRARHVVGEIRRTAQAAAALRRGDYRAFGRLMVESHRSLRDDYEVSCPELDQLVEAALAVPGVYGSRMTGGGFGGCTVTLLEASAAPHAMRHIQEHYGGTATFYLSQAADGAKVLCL
#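 ATP-depletion format; final 35 uM ATP, 100 uM D-galactose, 5 nM enzyme; pH 8.0 HEPES/Mg2+ buffer; 60 min RT; luminescence read 10 min after detection reagent.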
# Nrf2 inh = Nrf2 qHTS screen for inhibitors | A549 ARE-Fluc reporter, luciferase luminescence, 18-24 h | Potency, µM (series often up to 46 µM), for the others: at the top dose activity change, negative = inhibition, usual class: inhibitors | hit rate 2.1% among 360,000 | AID 504444, 2011; also: % is scaled to controls: 0 for no effect and ±100 for the full control effect; nearly all actives have a fitted effect of over 60% in size
#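 A549 ARE_Fluc cells, 5000/well, 5% FBS OPTI-MEM; compounds in dose-response, 18-24 h at 37 °C/5% CO2; CellTiter-Fluor viability read (Ex 405/Em 525), then BugLite luciferase luminescence = Nrf2 activity.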
# TrxR1 inh = qHTS Assay for Inhibitors of Mammalian Selenoprotein Thioredoxin Reductase 1 (TrxR1): qHTS; Thioredoxin reductase 1, cytoplasmic (Rattus norvegicus), O89049; Potency, µM (doses to about 114 µM), for the others: top-dose activity change, negative = inhibition, hits mostly inhibitors; hit rate 1% among 390,000; recombinant rTrxR1, NADPH fluorescence consumption, selenite substrate; also: % is scaled to controls: 0 for no effect and ±100 for the full control effect; nearly all actives have a fitted effect of over 65% in size
#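 Rat TrxR1 (90 nM in the dispensed reagent) was pre-reduced with 400 uM NADPH for 5 min at room temperature, then incubated with compound for 15 min. After 400 uM selenite was added, NADPH fluorescence (Ex 340/Em 450 nm) was followed for 8 min.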
# TrxR1 substrate = qHTS Assay for Substrates of Mammalian Selenoprotein Thioredoxin Reductase 1 (TrxR1): qHTS | Potency, µM (doses to about 114 µM), inactives show at the highest dose activity change, negative = substrate turnover | Thioredoxin reductase 1, cytoplasmic (Rattus norvegicus), O89049 | hit rate 0.01% among 390,000 | purified TrxR1 substrate turnover, NADPH consumption readout; also: % is scaled to controls: 0 for no effect and ±100 for the full control effect; nearly all actives have a fitted effect of over 50% in size
#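 Rat TrxR1, dispensed at 90 nM, was prereduced with 400 uM NADPH (final) for 5 min at ~22 deg C, then incubated with compound 15 min before 400 uM selenite. A first-read NADPH fluorescence drop versus no-compound background flagged substrates.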
# A549 tox-1 = Nrf2 qHTS screen for inhibitors: counterscreen for cytotoxicity | Potency, µM (doses to about 46 µM), for the others: at the highest dose activity change, negative = cytotoxicity, most hits filed as inhibitors | AID 504648, 2011 | A549 ARE-Fluc cells, CellTiter-Fluor viability, 18-24 h | hit rate 0.16% among 390,000; also: % is scaled to controls: 0 for no effect and ±100 for the full control effect
#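 Cytotoxicity counterscreen: CellTiter-Fluor fluorescence was measured in A549 ARE_Fluc cells after 18-24 h of compound exposure in a concentration series. The subsequent BugLite luminescent read reports ARE-luciferase activity.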
# Nrf2 activator = qHTS of Nrf2 Activators. hit rate 0.31% among 410,000. Potency, µM (titrated, usually from 46.1 µM), for inactives: at the highest dose activation, actives largely listed as activators. AREc32 ARE-luciferase reporter (MCF7-derived line), luminescence, 24 h. AID 624171, 2012; also: % of control where 0% means no effect; nearly all actives have a fitted effect of over 65% in size
#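 Nrf2 activation is followed as ARE-luciferase induction in the AREc32 line after one day of compound treatment; luminescence is read with Steady-Glo.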
# FLuc enzyme inh = Nrf2 qHTS screen for inhibitors: Purified Fluc Biochemical Counterscreen for Hit Validation; purified firefly luciferase, luminescence inhibition; hit rate 4% among 1,400; Potency, µM (titrated, usually from 57.5 µM), for inactives: at the top dose activity change, negative = inhibition, hits mostly inhibitors; shares compounds with Nrf2 inh; also: % is scaled to controls: 0 for no effect and ±100 for the full control effect; nearly all actives have a fitted effect of over 65% in size
# A549 tox-2 = Nrf2 qHTS screen for inhibitors: A549 ARE-Fluc Cytotoxicity Counterscreen for Hit Validation | shares compounds with Nrf2 inh | A549 ARE-Fluc cells, cytotoxicity counterscreen | Potency, µM (highest dose often 46.1 µM), inactives show top-dose activity change, negative = cytotoxicity, usual class: inhibitors | hit rate 2% among 1,400;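 also: cells exposed to compounds for 18 to 24 hours; % is scaled to controls: 0 for no effect and ±100 for the full control effect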
# ARE-Fluc inh = Nrf2 qHTS screen for inhibitors: Nrf2 A549 ARE-Fluc Confirmation Assay for Hit Validation. AID 720524, 2013. shares compounds with Nrf2 inh. Potency, µM (titrated, usually from 46.1 µM), for inactives: top-dose activity change, negative = inhibition, usual class: inhibitors. A549 ARE-firefly luciferase reporter, luminescence. hit rate 74% among 1,400; also: % is scaled to controls: 0 for no effect and ±100 for the full control effect; nearly all actives have a fitted effect of over 65% in size
# An asterisk follows results filed as active; u = inconclusive; x = no result given; [ ] = dose if it differs, or a comment. Calls follow the shape of the dose curve; as a rule, active = well fitted curve in the direction sought with a large enough effect; inconclusive = small, poorly fitted or top-dose-only effect, or another doubt; inactive = no such curve, though single readings can be large; an effect the other way counts as inactive or inconclusive. Potency is read from the fitted curve at half-maximal effect.
SMILES,GALK inh,Nrf2 inh,TrxR1 inh,TrxR1 substrate,A549 tox-1,Nrf2 activator,FLuc enzyme inh,A549 tox-2,ARE-Fluc inh
COc1cc(C(=O)N/N=C/c2ccc(OC(=O)c3ccccc3Cl)c(OC)c2)ccc1O,-2.3%,1.46µM*,10.6%,-4.1%,-1.6%,3.2%,0.536µM*,2.3%,0.92µM*
COC(=O)c1cc2oc3ccccc3c2n1Cc1cc(C)ccc1C,x,u,-7.2%,-7.3%,4.0%,7.2%,x,x,x
Cn1c(NC(=O)/C=C/c2c(F)cccc2Cl)cc(=O)n(C)c1=O,4.9%,23.8%,27.5%,5.7%,7.1%,u,x,x,x
C[C@H]1C[C@H]2[C@@H]3CCC4=CC(=O)C=C[C@]4(C)[C@@]3(F)[C@@H](O)C[C@]2(C)[C@@]1(O)C(=O)CO,x,0.0164µM*,11.6%,4.8%,-12.3%,-0.9%,-1.3%,-8.3%,0.0052µM*
Cc1sc(NC(=O)Cc2ccc3c(c2)OCO3)nc1-c1ccc2c(c1)CCN2C(=O)c1ccc(F)cc1,-0.8%,5.17µM*,5.4%[57.1 µM],4.3%[57.1 µM],0.5%,-1.2%,-7.6%,7.8%,2.59µM*
COc1cccc(C(=O)Nc2cccc(C(=O)NCC(C)C)c2)c1,-0.5%,13.7%,-14.8%,-15.7%,-0.5%,0.8%,x,x,x
CCNc1nc2c(c(=O)[nH]c(=O)n2C)n1CC(O)COc1ccc(Cl)cc1Cl (configuration not stated),x,-13.7%,2.3%,0.1%,-5.5%,-0.1%,x,x,x
Cc1ccc(/C=C2\C(=O)ON=C2c2ccccc2)o1,10.0%,-4.3%,16.9%[57.1 µM],-10.6%,3.4%,0.0%,x,x,x
O=C(COc1ccc2c(-c3ccccc3)cc(=O)oc2c1)Nc1cccnc1,2.9%,2.31µM*,-2.9%,-1.8%,0.5%,-0.2%,-16.8%,-6.0%,1.84µM*
Cc1ccc(-c2nnc(SCC(=O)NC3CCCC3)nc2-c2ccc(C)cc2)cc1,x,1.84µM*,-25.4%[57.1 µM],-15.6%[57.1 µM],u,1.0%,-3.2%,-9.3%,-13.5%
CCOc1ccc(-c2cc3c(=O)n(Cc4nc(-c5ccc(OC(C)C)cc5)oc4C)ccn3n2)cc1Cl,x,15.3%,-19.7%,-15.1%,-1.4%,0.1%,x,x,x
COc1cc(NC(=O)CSc2nc(-c3ccco3)cc(C(F)(F)F)n2)cc(OC)c1OC,x,9.2µM*,20.2%,0.4%,-14.2%,-0.1%,4.6%,-12.4%,u
O=c1c2c3c(sc2nnn1CCCCOc1ccc(Cl)cc1)CCCC3,x,21.5%,2.7%,-3.4%,0.0%,-0.1%,x,x,x
CCN(Cc1ccccc1)c1nc2c(S(=O)(=O)c3ccccc3)nnn2c2ccc(Cl)cc12,x,-8.8%,83.2%,107.3%,0.0%,-0.1%,x,x,x
CC[n+]1c(/C=C/N(C)c2ccccc2)oc2ccc(F)cc21,1.5%,6.51µM*,u,-6.6%[57.1 µM],-22.6%,6.8%,2.0%,-12.6%,5.8µM*
